This note sets out measurements from the antibiotic and cytotoxicity screens of Wong et al. (2023).

The campaign covered roughly 39,000 compounds. About 3,300 (8.5%) were called active. What follows is part of a selection rich in actives, with near analogues and random picks from the rest.

For this assay, the system named is HepG2. Description: cytotoxicity call (relative viability < 0.9). The following applies: 10 µM.
In the case of `C[C@H](CO)N1C[C@H](C)[C@H](CN(C)Cc2ccc(Oc3ccccc3)cc2)Oc2ccc(NC(=O)CCC(F)(F)F)cc2CC1=O`, the cytotoxicity call is “active”.
`CCC(=O)Nc1cccc([C@@H](CCc2ccc(OC)c(OC)c2)OC(=O)[C@@H]2CCCCN2C(=O)C(=O)C(C)(C)CC)c1`: the cytotoxicity call is “inactive”.
The value for `C[C@H](CO)N1C[C@H](C)[C@H](CN(C)S(=O)(=O)c2ccc(Cl)cc2)OCCCC[C@H](C)Oc2ccc(NC(=O)NC3CCCCC3)cc2C1=O` was “inactive”.
As to `COc1cccc(-c2cn(CC[C@H]3CC[C@@H](NC(=O)CN(C)C)[C@H](CO)O3)nn2)c1`, the cytotoxicity call is “inactive”.
Consider `COc1cc(C=CC(=O)N2CCC=CC2=O)cc(OC)c1OC`, for which the cytotoxicity call is “active”.
`COCCOC(=O)N1C(=O)[C@@]2(c3cc(C#CCC(C(=O)OC)C(=O)OC)ccc31)[C@H](C(=O)NC[C@H](O)c1ccccc1)[C@H]1C(=O)O[C@H](c3ccccc3)[C@H](c3ccccc3)N1[C@@H]2c1ccc(OCCO)cc1`: the cytotoxicity call was “inactive”.
Turning to `COCC(=O)N1CC[C@@H](O)[C@@H]1Cc1cnn(C)c1`, the cytotoxicity call was “inactive”.
As for `COc1ccc(NC(=O)Nc2ccc3c(c2)C(=O)N([C@@H](C)CO)C[C@H](C)[C@H](CN(C)C(=O)CCC(F)(F)F)OCCCC[C@@H](C)O3)cc1`, the cytotoxicity call is “inactive”.
`C[C@H](CO)N1C[C@H](C)[C@H](CN(C)C(=O)Nc2ccc(F)cc2)Oc2c(NC(=O)Nc3cccc4ccccc34)cccc2C1=O`: the cytotoxicity call was “active”.
For `C[C@@H]1CN([C@@H](C)CO)S(=O)(=O)c2ccc(-c3cccc(F)c3)cc2O[C@@H]1CN(C)S(C)(=O)=O`, the cytotoxicity call is “inactive”.
For the compound `C[C@@H]1CCCCO[C@@H](CN(C)C(=O)CCC(F)(F)F)[C@@H](C)CN([C@@H](C)CO)C(=O)c2cc(NS(=O)(=O)c3ccc(Cl)cc3)ccc2O1`, the cytotoxicity call is “inactive”.
For the compound `COc1ccc(S(=O)(=O)Nc2ccc3c(c2)[C@@H]2C[C@@H](CC(=O)NCC4CC4)O[C@H](CO)[C@@H]2O3)cc1`, the cytotoxicity call is “inactive”.
Take `COCC(=O)N(C)C[C@H]1Oc2cc(C#CCC3CCCC3)ccc2S(=O)(=O)N([C@@H](C)CO)C[C@H]1C`: the cytotoxicity call was “inactive”.
In the case of `C[C@@H]1CN([C@@H](C)CO)C(=O)c2cccc(NC(=O)Nc3ccccc3)c2O[C@H]1CN(C)Cc1ccc(Cl)c(Cl)c1`, the cytotoxicity call was “active”.
On to `C[C@H](CO)N1C[C@H](C)[C@H](CN(C)C(=O)c2ccccc2)Oc2cc(C#C[C@@H](C)O)ccc2S1(=O)=O`, for which the cytotoxicity call is “inactive”.
The value for `C[C@@H]1CN([C@H](C)CO)C(=O)CCCn2cc(nn2)CO[C@H]1CN(C)S(=O)(=O)c1ccc(Cl)cc1` was “inactive”; that for `COc1ccc(CN(C)C[C@H]2OCCCC[C@H](C)Oc3ccc(NC(=O)Nc4cccc5ccccc45)cc3C(=O)N([C@@H](C)CO)C[C@H]2C)cc1` was “inactive”; that for `COc1ccc(S(=O)(=O)Nc2cccc3c2O[C@H](CN(C)Cc2ccc(Cl)c(Cl)c2)[C@@H](C)CN([C@@H](C)CO)C3=O)cc1` was “inactive”.
In the case of `C=CC[C@@H](CC(=O)N[C@@H](CO)Cc1ccccc1)C(=O)NC[C@H](OC(=O)[C@@H](CC=C)Cc1ccc(F)cc1)c1ccccc1`, the cytotoxicity call is “inactive”.
Consider `COc1ccc2c(c1)c(CC(=O)OCC(=O)O)c(C)n2C(=O)c1ccc(Cl)cc1`, for which the cytotoxicity call is “inactive”.
For the compound `CC(=O)N(C)C[C@H]1Oc2cc(C#CCN(C)C)ccc2S(=O)(=O)N([C@@H](C)CO)C[C@@H]1C`, the cytotoxicity call is “inactive”.
In the case of `C[C@H]1CN([C@@H](C)CO)C(=O)c2cccc(NC(=O)Nc3ccc(F)cc3)c2O[C@@H]1CN(C)Cc1ccc(-c2ccccc2)cc1`, the cytotoxicity call was “inactive”.
As for `C[C@H](CO)N1C[C@H](C)[C@H](CN(C)Cc2ccccc2)OCCCC[C@H](C)Oc2ccc(NC(=O)Nc3cccc4ccccc34)cc2C1=O`, the cytotoxicity call was “inactive”.
Take `CCS(=O)(=O)N1C[C@]2(C1)CN([C@H](CO)c1c2c2ccc(cc2n1C)OC)S(=O)(=O)c1ccccc1`: the cytotoxicity call is “inactive”.
With `Nc1ncnc2c1ncn2C1OC(CO)C(O)C1O` (stereo not drawn), the cytotoxicity call was “inactive”.
`C[C@@H]1CCCCO[C@@H](CN(C)C(=O)CCCN(C)C)[C@@H](C)CN([C@@H](C)CO)C(=O)c2cc(N(C)C)ccc2O1`: the cytotoxicity call was “inactive”.
In the case of `COc1ccc([Si](C)(C)[C@@H]2[C@@H](CCO)O[C@]3(C(=O)N(Cc4cccc(N5C(=O)c6cccc7cccc5c67)c4)c4ccccc43)[C@H]2C)cc1`, the cytotoxicity call is “active”.
As to `C[C@@H]1CN([C@@H](C)CO)C(=O)c2cc(NS(=O)(=O)c3cccs3)ccc2O[C@@H](C)CCCCO[C@@H]1CN(C)CC1CCCCC1`, the cytotoxicity call was “inactive”.
The entry for `CC(C)NC(=O)N(C)C[C@@H]1Oc2ncc(-c3ccc(C(=O)N(C)C)cc3)cc2C(=O)N([C@H](C)CO)C[C@@H]1C` is “inactive”; for `NC(=O)c1cc(S(=O)(=O)N2CCOCC2)ccc1F` it is “active”.
Consider `C[C@@H]1CCCCO[C@@H](CN(C)C(=O)Nc2ccc(C(F)(F)F)cc2)[C@@H](C)CN([C@H](C)CO)C(=O)c2cc(NS(=O)(=O)c3cn(C)cn3)ccc2O1`, for which the cytotoxicity call is “inactive”.
In the case of `C[C@H](CO)N1C[C@H](C)[C@@H](CN(C)CC2CCCCC2)Oc2ccc(NC(=O)Nc3cccc4ccccc34)cc2C1=O`, the cytotoxicity call was “inactive”.
In the case of `O=C(CCCCCCC(=O)NO)NO`, the cytotoxicity call is “inactive”.
As to `CON=C(C(=O)NC1C(=O)N2C(C(=O)[O-])=C(CSc3nc(=O)c([O-])nn3C)CSC12)c1csc(N)n1.O.O.O.[Na+].[Na+]` (stereo not drawn), the cytotoxicity call was “inactive”.
In the case of `C[C@@H]1CN([C@H](C)CO)S(=O)(=O)c2ccc(C#Cc3ccccc3F)cc2O[C@@H]1CN(C)CC1CCOCC1`, the cytotoxicity call was “inactive”.
As to `COc1ccc(NC(=O)N(C)C[C@@H]2Oc3ccc(NC(=O)CCCCCC(=O)Nc4ccccc4N)cc3C(=O)N([C@H](C)CO)C[C@@H]2C)cc1`, the cytotoxicity call is “active”.
Consider `COc1ccc(NC(=O)Nc2ccc3c(c2)C(=O)N([C@@H](C)CO)C[C@H](C)[C@H](CN(C)Cc2ccc(C(F)(F)F)cc2)OCCCC[C@@H](C)O3)cc1`, for which the cytotoxicity call was “inactive”.
With `C[C@H]1CCCCO[C@H](CN(C)Cc2ccc(Cl)c(Cl)c2)[C@@H](C)CN([C@@H](C)CO)C(=O)c2cc(NC(=O)c3ccccc3)ccc2O1`, the cytotoxicity call was “inactive”.
In the case of `COc1ccc(S(=O)(=O)N(C)C[C@H]2Oc3ccc(NC(=O)C4CC4)cc3C(=O)N([C@@H](C)CO)C[C@@H]2C)cc1`, the cytotoxicity call was “active”.
In the case of `COc1cccc2c1C(=O)c1c(O)c3c(c(O)c1C2=O)C[C@](O)(C(C)=O)C[C@H]3O[C@H]1C[C@@H](N)[C@@H](O)[C@@H](C)O1`, the cytotoxicity call is “active”.
